Experimental data published in PubChem BioAssay (NCATS).
Records with an inconclusive call do not appear. Values without a mark were called inactive. The source made the active and inactive calls. Calls come from the whole dose curve; as a rule, active = well fitted cell-killing curve with a large enough effect; inconclusive = small, poorly fitted or top-dose-only effect; inactive = flat fitted curve, though single readings scatter.

Assay: MultiTox-Fluor Cytotoxicity Assay - LYMP1-001 - Live Cells (AID 947);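 for activity change, negative = cytotoxicity: 0% = DMSO only and full inhibition = tetraoctylammonium bromide control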
Conditions: LYMP1-001 lymphoblastoid cells, live-cell protease fluorescence viability; series mostly up to 92.2 µM; activity change, negative = cytotoxicity: at the top concentration
Source text: NIH Chemical Genomics Center [NCGC]
NIH Molecular Libraries Screening Centers Network [MLSCN]
National Institutes of Environmental Health Sciences [NIEHS]
National Toxicology Program [NTP]
We have developed a 1536-well cell-based assay for quantitative high throughput screening (qHTS) against a number of cell lines to determine in vitro cytotoxicity of small molecules. This particular assay uses a human lymphoblastoid cell line (LYMP1-001) purchased from Coriell Institute.
NCGC Assay Protocol Summary:
The MultiTox-Fluor Cytotoxicity Assay (Promega) is a homogeneous method to simultaneously measure the relative number of live and dead cells in culture by detecting changes in cell membrane integrity. There are two fluorogenic peptide substrates in the assay reagent. Viable cells are determined when the cell-permeant substrate (GF-AFC) enters the cell and is cleaved by protease from live cells resulting in liberated fluorophore. This live-cell protease activity restricted to viable cells is proportional to cell number. The dead cells are determined by using fluorogenic cell-impermeant peptide substrate (bis-AAF-R110) which cleaved by dead cell proteases leaking from damaged cell membrane.
Using the MultiTox-Fluor Cytotoxicity Assay, the relative number of live cells was measured in the lymphoblastoid cell line with complete culture medium following compound treatment for 16 hours. The assay was performed in opaque black Kalypsys 1536-well plates. In the screen, tetraoctylammonium bromide was used as positive control. Library compounds were measured for their ability to cause acute toxicity in the cell line, as reflected by a decrease in live cell protease activity, in a concentration-dependent manner. […] AC50 values were determined from concentration-response data modeled with the standard Hill equation.
qHTS protocol for MultiTox-Fluor Cytotoxicity assay
[Step] [Parameter] [Value] [Description]
1. Reagent; 5 uL; 2500 lymphoblastoid cells/well
2. Time; 5 hr; 37 C incubation
4. Controls; 23 nL; Tetraoctylammonium bromide 6.4pM to 92 uM
5. Time; 16 hr; 37 C incubation
6. Reagent; 5 uL; MuliTox-Fluor Assay reagent
7. Time; 60 min; Room Temperature
8. Detection; live-cell fluorescence (Ex/Em=405/510); EnVision plate reader
Keywords: cell viability, cytotoxicity, lymphoblastoid cell line, fluorescence, NTPHTS, NTPHTS_NCGC, NIEHS, EPA, DSSTox, MLSMR, MLSCN, NIH Roadmap, qHTS, NCGC
Potency is the fitted concentration of half-maximal effect.

In order of falling “activity change, negative = cytotoxicity” value:
1. CCSC(=O)Cl  21.9%
2. OCC(Br)CBr (stereo not given)  12%
3. CC(C)(c1ccccc1)c1ccc(O)cc1  11.9%
4. Clc1nc(Cl)nc(Cl)n1  5.89%
5. C1CCC2CCCCC2C1 (stereo not given)  5.85%
6. C/C=C/c1ccc2c(c1)OCO2  5.68%
7. C=CCc1ccc(OC)cc1  5.53%
8. C[N+](C)(C)Cc1ccccc1  5.45%
9. ClC(Cl)=C(Cl)C(Cl)=C(Cl)Cl  5.11%
10. Cc1cccc([N+](=O)[O-])c1  3.56%
11. O=C(O)COc1ccc(Cl)cc1Cl  1.94%
12. C[C@]12CC[C@H]3[C@@H](CCC4=CC(=O)CC[C@@]43C)[C@@H]1CC[C@@H]2O  1.29%
13. O=C(Cl)/C=C/C(=O)Cl  1.28%
14. CCOP(=S)(OCC)SCSC(C)(C)C  0.365%
15. C=CC(C)=O  -0.776%
16. c1ccc(OP(Oc2ccccc2)Oc2ccccc2)cc1  -0.818%
17. O=[N+]([O-])c1cccc2ccccc12  -2.97%
18. Clc1cccc(C(Cl)(Cl)Cl)n1  -3.35%
19. Cc1ccc(O)c(C)c1  -3.69%
20. CCC[CH2][Sn]([Cl])([Cl])[Cl]  -3.98%
21. Clc1nc(Cl)nc(Nc2ccccc2Cl)n1  -4.16%
22. COc1ccc(C=O)cc1OC  -4.55%
23. CCCCCCCC(=O)Cl  -6.46%
24. CCCCOCCOP(=O)(OCCOCCCC)OCCOCCCC  -9.66%
25. C=CC(=C)C  -12.6%
26. CCOCN(C(=O)CCl)c1c(C)cccc1CC  -14%
27. CC(O)CCl (stereo not given)  -16.1%
28. Cc1ccc2ccccc2c1  -17%
29. COP(=S)(OC)Oc1ccc([N+](=O)[O-])cc1  -17.1%
30. C=C(Cl)Cl  -17.2%
31. Clc1ccc2ccccc2c1  -19.7%
32. COC(=O)NC(=S)Nc1ccccc1NC(=S)NC(=O)OC  -21.6%
33. Nc1ccc(Br)cc1  -24.7%
34. c1ccc2c(c1)CCCC2  -27.5%
35. CC(C)(C)OOC(C)(C)C  -27.8%

For `Brc1ccc(Oc2cc(Br)c(Br)cc2Br)c(Br)c1`, the Potency was “inactive”.
For `CCOP(=S)(OCC)Oc1ccc([N+](=O)[O-])cc1`, the Potency was “inactive”.
In the case of `N#CCCCl`, the Potency is reported as “inactive”.
In the case of `C[C@H]1CCCC(=O)CCC/C=C/c2cc(O)cc(O)c2C(=O)O1`, the Potency is reported as “inactive”.
In the case of `ClC1=C(Cl)C2(Cl)C3C4CC(C5OC45)C3C1(Cl)C2(Cl)Cl` (stereo not given), the Potency is reported as 15.8 µM (active).
